From PubChem BioAssay AID1159580 (chemical genetic matrix, 2015)
Where “and” joins values, the source holds several entries; their conditions need not be identical. Identical values can stand only once. Hit rate of the full screen: of about 5,500 compounds, about 2,000 (36%) were called active. Roughly 18% stayed inconclusive and do not appear here. Rule as the data show it: active = normalized growth mostly below about 0.91 (no sharp cut-off); inconclusive = no clear call, values can overlap the other calls; inactive = mostly above about 0.92. The list shows a part of the results.

Assay: chemical genetic growth profiling, strain panel (AID 1159580);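 also: tested at 20 µM; growth read once vehicle control cultures reached saturation at 30 °C; 1 = growth at the plate median or of vehicle wells; lower values mean less growth of the strain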
Conditions: S. cerevisiae deletion strains, growth OD

Measured: normalized growth

COC(=O)C(N)CS (stereo unspecified)
inactive: locus YAL013W, strain DEP1, hits give low values 0.991 | locus YAL021C, strain ccr4, hits give low values 0.93 | locus YAL026C, strain drs2, hits give low values 0.967 | locus YAL030W, strain snc1, hits give low values 0.993 | locus YBL061C, strain skt5, hits give low values 0.998 | locus YBR009C, strain hhf1, hits give low values 0.958 | locus YBR021W, strain FUR4, hits give low values 0.994 | locus YBR023C, strain chs3, hits give low values 1.02 | locus YBR171W, strain sec66, hits give low values 0.984 | locus YBR229C, strain ROT2, hits give low values 0.992 | locus YBR231C, strain swc5, hits give low values 0.974 | locus YBR279W, strain paf1, hits give low values 1.01 | locus YCL011C, strain gbp2, hits give low values 0.996 | locus YCL016C, strain dcc1, hits give low values 1.04 | locus YCL029C, strain bik1, hits give low values 0.964 | locus YCL069W, strain vba3, hits give low values 0.954 | locus YCR088W, strain abp1, hits give low values 0.982 | locus YDL005C, strain med2, hits give low values 1 | locus YDL035C, strain GPR1, hits give low values 0.978 | locus YDL040C, strain nat1, hits give low values 0.99 | locus YDL074C, strain BRE1, hits give low values 0.98 | locus YDL101C, strain DUN1, hits give low values 0.984 | locus YDL134C, strain PPH21, hits give low values 0.977 | locus YDL185W, strain tfp1, hits give low values 0.966 | locus YDL192W, strain arf1, hits give low values 0.975 | locus YDR001C, strain nth1, hits give low values 0.984 | locus YDR069C, strain doa4, hits give low values 0.959 | locus YDR101C, strain arx1, hits give low values 0.985 | locus YDR137W, strain rgp1, hits give low values 0.924 | locus YDR150W, strain NUM1, hits give low values 0.996 | locus YDR159W, strain sac3, hits give low values 0.929 | locus YDR162C, strain NBP2, hits give low values 0.985 | locus YDR195W, strain ref2 1.03 | locus YDR297W, strain sur2, hits give low values 0.98 | locus YDR318W, strain mcm21, hits give low values 0.93 | locus YDR334W, strain swr1, hits give low values 0.959 | locus YDR335W, strain msn5, hits give low values 0.995 | locus YDR388W, hits give low values 0.951 | locus YDR392W, strain spt3, hits give low values 0.806 | locus YDR502C, strain sam2, hits give low values 0.98 | locus YEL003W, strain gim4, hits give low values 0.966 | locus YEL037C, strain rad23, hits give low values 0.978 | locus YEL061C, strain CIN8 (second series), hits give low values 0.966 | locus YEL061C, strain CIN8, hits give low values 0.997 | locus YER015W, strain faa2, hits give low values 0.997 | locus YER016W, strain bim1, hits give low values 0.997 | locus YER110C, hits give low values 0.991 | locus YER111C, strain swi4, hits give low values 1.03 | locus YER155C, strain BEM2 (second series), hits give low values 0.886 | locus YER155C, strain BEM2, hits give low values 1 | locus YER167W, strain BCK2, hits give low values 0.971 | locus YFR010W, strain ubp6, hits give low values 0.94 | locus YGL078C, strain dbp3, hits give low values 0.988 | locus YGL086W, strain mad1, hits give low values 0.976 | locus YGL167C, strain pmr1, hits give low values 0.977 | locus YGL173C, strain kem1, hits give low values 0.938 | locus YGL227W, strain vid30, hits give low values 0.971 | locus YGL240W, strain doc1, hits give low values 0.941 | locus YGL248W, strain PDE1, hits give low values 0.959 | locus YGL253W, strain hxk2, hits give low values 0.976 | locus YGR078C, strain PAC10, hits give low values 0.976 | locus YGR135W, strain pre9, hits give low values 0.947 | locus YGR229C, strain SMI1, hits give low values 0.949 | locus YGR252W, strain gcn5, hits give low values 0.883 | locus YHR013C, strain ard1, hits give low values 0.938 | locus YHR027C, strain rpn1, hits give low values 0.97 | locus YHR030C, strain SLT2, hits give low values 0.99 and 1.05 | locus YHR079C, strain IRE1 (second series), hits give low values 0.964 | locus YHR079C, strain IRE1, hits give low values 1.04 | locus YHR094C, strain hxt1, hits give low values 0.991 | locus YHR129C, strain ARP1, hits give low values 0.992 | locus YHR142W, strain chs7, hits give low values 1 | locus YHR200W, strain rpn10, hits give low values 0.973 | locus YIL066C, strain RNR3, hits give low values 0.975 | locus YIL073C, strain SPO22, hits give low values 0.903 | locus YIL125W, strain kgd1, hits give low values 0.991 | locus YIR030C, strain dcg1, hits give low values 0.984 | locus YJL092W, strain hpr5, hits give low values 0.995 | locus YJL095W, strain BCK1 (second series), hits give low values 0.995 | locus YJL095W, strain BCK1, hits give low values 0.929 and 1.04 | locus YJL115W, strain asf1, hits give low values 0.977 | locus YJL129C, strain trk1, hits give low values 1.01 | locus YJL134W, strain LCB3, hits give low values 0.996 | locus YJL154C, strain vps35, hits give low values 0.97 | locus YJL164C, strain tpk1, hits give low values 0.965 | locus YJL166W, strain qcr8, hits give low values 0.961 | locus YJL168C, strain set2, hits give low values 0.979 | locus YJL187C, strain SWE1 (second series), hits give low values 0.972 | locus YJL187C, strain SWE1, hits give low values 0.998 | locus YJR043C, strain POL32, hits give low values 0.977 | locus YJR066W, strain TOR1, hits give low values 0.998
